{"source": "PubChem BioAssay AID624171", "about": "(National Center for Advancing Translational Sciences (NCATS), 2012)", "note": "About 1,200 (0.29%) of roughly 410,000 compounds were called active. Where a call stands in place of a potency, no number is given. About 2% were inconclusive and are not listed. Calls come from the whole dose curve; as a rule, active = well fitted activation curve with a large enough effect; inconclusive = small, poorly fitted or top-dose-only effect; inactive = flat fitted curve, though single readings scatter. For the sample, actives were picked, then their nearest neighbours and some compounds at random. Potency is the fitted concentration of half-maximal effect."}
{"assay": "qHTS of Nrf2 Activators; note: nearly all actives have a fitted effect of over 65% in size", "settings": "AREc32 ARE-luciferase reporter (MCF7-derived line), luminescence, 24 h; series mostly up to 46.1 µM", "source_text": "Many diseases have some form of oxidative stress injury and ties to inflammation, causing a host of problems for the patient. The antioxidant response element (ARE) plays an important role in alleviating the harmful effects of oxidative stress. The antioxidant response element (ARE) is a transcriptional regulatory element involved in the activation of genes coding for a number of antioxidant proteins and detoxifying enzymes. These enzymes work in concert to protect tissues from oxidative insults and chemical toxicities in human hepatocytes and immune cells. The protective effects of ARE activation are primarily triggered through Nrf2 (NF-E2-related factor) binding to and activating AREs. It is known that Nrf2 controls the production of over 250 antioxidant and detoxification proteins (Hu et al., 2006), thereby protecting tissues by increasing cellular antioxidant content and suppressing inflammatory signaling pathways. The transcription factor Nrf2 is a central link between oxidative chemicals, such as phenolic antioxidants and electrophilic compounds, and the activation of ARE. Nrf2 levels are constitutively low as a consequence of its interaction with Keap1, which targets its degradation (Zipper and Mulcahy, 2002). Electrophiles react with key cysteine residues in Keap1, releasing Nrf2 and allowing its translocation to the nucleus. Once within the nucleus, Nrf2 complexes with coactivators such as p300, and binds to the AREs to induce gene transcription of cytoprotective enzymes, resulting in the prevention of toxicity. Activation of Nrf2 protects tissues by increasing cellular antioxidant content and suppressing inflammatory signaling pathways. Identifying novel and potent Nrf2 activators by using the AREc32 cell line to detect ARE activation by small molecules will lead to the identification and development of probes to study protective pathways in multiple tissues. These specific probes are essential to study the ARE pathway, and eventually to determine whether this pathway does activate genes that could protect against a host of diseases, including cardiovascular diseases, obesity, diabetes, Alzheimer's, and Parkinson's disease.\nThis project's aim is to identify novel and potent Nrf2 activators by using the AREc32 cell line to detect ARE activation by small molecules, which will lead to the identification and development of probes to study the ARE pathway.\nNIH Chemical Genomics Center [NCGC]\nNIH Molecular Libraries Probe Centers Network [MLPCN]\nAssay Submitter (PI): Curtis Klaassen, University of Kansas Medical Center\n5 uL of 1000 cells/well of AREc32_Fluc cells are seeded into 1536-well plate in OPTI-MEM medium with 5% FBS. The plates are incubated overnight at 37 deg C with 5% CO2. Then through pin tool transfer, 23 nL of compounds are added to each well before a 24 hr incubation at 37 deg C with 5% CO2. After the addition of 2.5 uL of Steady-Glo. the plates are kept at RT for 30 min, before they are read on the ViewLux."}
{"smiles": "Cc1ccc(C)c(N2CCN(C(c3ccccc3)c3nnc(-c4ccccc4)o3)CC2)c1", "note": "(stereo unspecified)", "Potency": "inactive"}
{"smiles": "FC(F)(F)c1cc(Nc2nc3ccccc3c3nncn23)ccc1Cl", "Potency": "inactive"}
{"smiles": "CCC1C/C(=C/c2cccs2)C(=O)/C(=C/c2cccs2)C1", "note": "(stereo unspecified)", "Potency": "5.62 µM (active)"}
{"smiles": "O=C(NCc1ccc2c(c1)CCN2C(=O)c1ccccc1)Nc1cc(F)ccc1F", "Potency": "inactive"}
{"smiles": "CCC(CC)c1nnc(NC(=O)C2CCN(C(=O)c3ccco3)CC2)s1", "Potency": "inactive"}
{"smiles": "COc1cccc(C(=O)NCC(=O)OCc2cc(=O)n3ccsc3n2)c1", "Potency": "inactive"}
{"smiles": "Cc1ccc(-n2c3nc(=O)[nH]c(=O)c-3cc3c(Cl)cccc32)cc1", "Potency": "inactive"}
{"smiles": "O=C(Nc1ccc(Cl)cc1)c1csc([C@@H]2O[C@H](CO)[C@H](O)[C@H](O)[C@H]2O)n1", "Potency": "inactive"}
{"smiles": "CCOC(=O)c1c(NC(C)=O)c2c3c(sc2n1Cc1c(C)cc(C)cc1C)CCCC3", "Potency": "inactive"}
{"smiles": "Cc1cc(C(=O)NCCc2ccc(Cl)cc2)c(C)o1", "Potency": "inactive"}
{"smiles": "CCn1cc(C(=O)N2CCN(c3cc(Cl)ccc3C)CC2)c(=O)c2cc(S(=O)(=O)N3CCCC3)ccc21", "Potency": "inactive"}
{"smiles": "Cc1ccnc(NC(=O)c2ccco2)n1", "Potency": "12.6 µM (active)"}
{"smiles": "CCOc1ccc(CCNC(=O)c2ccc3c(c2)sc2nc(-c4ccc(F)cc4)cn23)cc1OCC", "Potency": "inactive"}
{"smiles": "C/C=C/C(=O)Nc1nnc(C(C)C)s1", "Potency": "inactive"}
{"smiles": "O=S(=O)(c1cccs1)N1CCc2ccccc2C1", "Potency": "inactive"}
{"smiles": "CC(C)c1cc(NCc2ccccn2)n2c(nc3ccccc32)c1C#N", "Potency": "inactive"}
{"smiles": "Cc1ccc(NC(=O)Cn2nnc3sc4c(c3c2=O)CCC(C)C4)cc1", "note": "(stereo unspecified)", "Potency": "inactive"}
{"smiles": "COc1ccc2oc(=O)c(-c3cn4c(n3)sc3cc(OC)ccc34)cc2c1", "Potency": "inactive"}
{"smiles": "COc1ccccc1CNC(=O)c1ccc(CS(=O)c2ccccc2Cl)o1", "note": "(stereo unspecified)", "Potency": "inactive"}
{"smiles": "Fc1ccc(C(Nc2ccc(Cl)c(C(F)(F)F)c2)c2nnc(-c3ccccc3)o2)cc1", "note": "(stereo unspecified)", "Potency": "inactive"}
{"smiles": "CN(C)c1ccnc2sc(C(=O)c3ccccc3)c(N)c12", "Potency": "10 µM (active)"}
{"smiles": "CCCOc1ccc(-c2cccc(NS(=O)(=O)c3ccccc3)c2)nn1", "Potency": "inactive"}
{"smiles": "Cc1cccc2c(=O)cc(CSc3ccccc3NC(=O)C(C)C)[nH]c12", "Potency": "inactive"}
{"smiles": "O=C(NCCc1csc(-c2ccc(C(F)(F)F)cc2)n1)C(=O)Nc1ccc(F)c(Cl)c1", "Potency": "inactive"}
{"smiles": "Cc1ccc2[nH]c3c(=O)n(CC(=O)NC(C)C)ncc3c2c1", "Potency": "inactive"}
{"smiles": "CCc1ccc(N2C(=O)CN(S(=O)(=O)CC)CC2(C)C(=O)NC2CCCCC2)cc1", "note": "(stereo unspecified)", "Potency": "inactive"}
